About 83,000 compounds went through this panel and 20% of them were active in at least one assay; those are over-represented in the sample as a whole.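 For each line, cells grew in 96-well plates with the test compound present at a single concentration for 48 hours.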 Values without a mark were called inactive. Activity calls are given as the source filed them. Rule for the calls: active = growth percent below 10; inactive = the rest.

Among the test systems are SK-MEL-2 melanoma; EKVX NSCLC; SN12C renal; UO-31 renal; TK-10 renal; ACHN renal; CAKI-1 renal; A498 renal; CCRF-CEM leukemia; MOLT-4 leukemia.
Assay in all cases: NCI-60 one-dose screen, 48 h (100 = growth as untreated, 0 = no growth, -100 = all killed)
What all share (conditions): 10 µM unless noted

Regarding `O=S(=O)(NCCCNc1nccc(-n2ccc3cccnc32)n1)c1cccc(C(F)(F)F)c1`, the growth with SK-MEL-2 melanoma was 107%; in the assay with EKVX NSCLC, 101%; in the assay with SN12C renal, 108%; in the assay on UO-31 renal, 104%; with TK-10 renal it was 102%; in the assay on ACHN renal, 105%. In addition, the growth is 94.6% in the assay with CAKI-1 renal, 112% with A498 renal, 102% in the assay with CCRF-CEM leukemia and 97.3% in the assay on MOLT-4 leukemia.

In the case of `O=C(NS(=O)(=O)c1ccc2ccccc2c1)n1cc(-c2ccncc2)c(-c2ccc(Cl)c(O)c2)n1`, the growth with SK-MEL-2 melanoma was -2.83% (active); with EKVX NSCLC, 65.5%; in the assay with SN12C renal it was 68.8%; with UO-31 renal, 56.4%; in the assay with TK-10 renal it was 116%; in the assay with ACHN renal, 49.6%. For the same compound, the growth is 96.2% in the assay with CAKI-1 renal, 87.7% in the assay with A498 renal, 74.1% in the assay with CCRF-CEM leukemia and 78.9% with MOLT-4 leukemia.

As to `O=C1/C(=C/c2ccccc2)CN(C(=O)CCN2CCC(=NO)CC2)C/C1=C\c1ccccc1`, the growth in the assay with SK-MEL-2 melanoma was 55.2%; with EKVX NSCLC, 1.08% (active); in the assay with SN12C renal, -18.6% (active); with UO-31 renal, -84% (active); with TK-10 renal it was 0.636% (active); in the assay on ACHN renal, -11% (active). For the same compound, the growth with CAKI-1 renal is -6.16% (active); in the assay with A498 renal, 80%; in the assay on CCRF-CEM leukemia, -2.62% (active); in the assay with MOLT-4 leukemia, 8.95% (active).

In the case of `Cc1ccc(C(=O)NCCCNc2nccc(-n3ccc4cccnc43)n2)cc1`, the growth was 105% in the assay on SK-MEL-2 melanoma; 86.1% in the assay with EKVX NSCLC; 95.1% in the assay with SN12C renal; 85.9% in the assay with UO-31 renal; 67.7% in the assay on TK-10 renal; 83.2% in the assay with ACHN renal. Moreover, the growth in the assay on CAKI-1 renal was 96.6%; in the assay on A498 renal, 81.7%; with CCRF-CEM leukemia it was 107%; in the assay on MOLT-4 leukemia, 94.1%.

With `CCCCOc1ccc(/C=C2/SC(N3CCCC3)=NC2=O)cc1`, the growth in the assay on SK-MEL-2 melanoma is 105%; in the assay with EKVX NSCLC, 94.5%; with SN12C renal it was 87.3%; with UO-31 renal, 82.4%; with TK-10 renal, 103%; in the assay with ACHN renal, 103%. Also, the growth in the assay with CAKI-1 renal was 96.8%; with A498 renal it was 91.3%; in the assay on CCRF-CEM leukemia, 84.3%; in the assay on MOLT-4 leukemia, 95.6%.

For `O=C(O)Cc1cccc(=O)c(O)c1C(=O)O`, the growth was 97.5% in the assay on SK-MEL-2 melanoma; 110% in the assay with EKVX NSCLC; 101% with SN12C renal; 84.2% with UO-31 renal; 108% with TK-10 renal; 101% in the assay on ACHN renal. For the same compound, the growth in the assay on CAKI-1 renal was 96.1%; in the assay on A498 renal, 114%; in the assay on CCRF-CEM leukemia it was 98.3%; in the assay with MOLT-4 leukemia it was 106%.

`NNc1cccc(/C=C/c2ccccc2)cc1=O`: the growth in the assay with SK-MEL-2 melanoma was 83.1%; in the assay with EKVX NSCLC it was 47.9%; in the assay with SN12C renal, 71.6%; in the assay with UO-31 renal, 24.9%; in the assay with TK-10 renal, 70.7%; in the assay on ACHN renal, 37.5%. Further, the growth in the assay with CAKI-1 renal was 12.7%; in the assay with A498 renal, 83.9%; in the assay on CCRF-CEM leukemia it was 14.1%; with MOLT-4 leukemia, 37.6%.

Turning to `CCCCCCN1CSC(=S)N(CCCCCC)C1`, the growth is 124% in the assay on SK-MEL-2 melanoma; 91.7% in the assay with EKVX NSCLC; 104% in the assay with SN12C renal; 79.3% in the assay on UO-31 renal; 111% in the assay on TK-10 renal; 109% in the assay with ACHN renal. Also, the growth in the assay with CAKI-1 renal was 81.3%; in the assay with A498 renal, 94.2%; with CCRF-CEM leukemia, 88.2%; in the assay on MOLT-4 leukemia, 107%.

With `CC(C)(C)NCCC(O)c1cc2c(Cl)cc(Cl)cc2c2cc(C(F)(F)F)ccc12` (stereo not given), the growth with SK-MEL-2 melanoma is -69.5% (active); in the assay with EKVX NSCLC, -63.9% (active); with SN12C renal, -80.1% (active); in the assay on UO-31 renal it was -88.8% (active); with TK-10 renal, -85.7% (active); with ACHN renal, -75.9% (active). Moreover, the growth in the assay with CAKI-1 renal was -68.2% (active); with A498 renal, 16.5%; in the assay on CCRF-CEM leukemia, -50.7% (active); with MOLT-4 leukemia, -61.9% (active).

`O=C(NCCCNc1nccc(-n2ccc3cccnc32)n1)c1c(F)cccc1F`: the growth with SK-MEL-2 melanoma is 114%; in the assay with EKVX NSCLC it was 93.4%; in the assay with SN12C renal, 99.4%; in the assay with UO-31 renal, 92%; in the assay on TK-10 renal it was 116%; in the assay on ACHN renal it was 94.6%. For the same compound, the growth in the assay with CAKI-1 renal was 86.3%; with A498 renal, 103%; with CCRF-CEM leukemia, 101%; in the assay with MOLT-4 leukemia, 99.2%.

Turning to `C=C[C@@H]1C[C@@H]2Cc3cc(Cl)ccc3N1O2`, the growth with SK-MEL-2 melanoma is 107%; with EKVX NSCLC, 90.2%; with SN12C renal, 94.9%; in the assay on UO-31 renal it was 101%; with TK-10 renal, 101%; in the assay on ACHN renal, 104%. In addition, the growth in the assay with CAKI-1 renal was 88.7%; in the assay on A498 renal it was 85.6%; in the assay with CCRF-CEM leukemia it was -61.3% (active); in the assay with MOLT-4 leukemia, 26.4%.

For `CCOC(=O)C1CCNC(=O)C1=O` (stereo not given), the growth was 107% in the assay with SK-MEL-2 melanoma; 122% in the assay with EKVX NSCLC; 97.3% with SN12C renal; 94.2% with UO-31 renal; 103% in the assay on TK-10 renal; 105% with ACHN renal. The growth with CAKI-1 renal was 97.8%; in the assay with A498 renal, 110%; with CCRF-CEM leukemia, 93.7%; with MOLT-4 leukemia it was 96.6%.

`CC(C)CSc1nc(NN)c(C#N)c(-c2ccccc2)n1`: the growth in the assay on SK-MEL-2 melanoma is 101%; in the assay with EKVX NSCLC, 91.4%; with SN12C renal it was 104%; in the assay on UO-31 renal, 81.7%; in the assay on TK-10 renal, 110%; with ACHN renal, 92.8%. The growth was 90.3% in the assay with CAKI-1 renal, 69.1% in the assay with A498 renal, 97.4% with CCRF-CEM leukemia and 104% in the assay with MOLT-4 leukemia.

For `C/C=C/C1=CN2C(=O)c3cc(OC4OC(C)C(NC)C(C)(O)C4O)c(C)cc3N=C[C@@H]2C1` (stereo not given in full), the growth in the assay with SK-MEL-2 melanoma is 27.8%; in the assay on EKVX NSCLC it was 6.04% (active); in the assay with SN12C renal, 4.16% (active); in the assay with UO-31 renal, -34.5% (active); with TK-10 renal it was 22.3%; with ACHN renal, -4.55% (active). Besides, the growth in the assay with CAKI-1 renal was -8.21% (active); in the assay on A498 renal it was -77.5% (active); in the assay with CCRF-CEM leukemia it was 0.51% (active); in the assay with MOLT-4 leukemia, 2.77% (active).
